Test results from PubChem BioAssay (NCATS).
Results filed as inconclusive are left out. Active and inactive are the calls of the source. Unless noted, calls come from the whole dose curve.

Tests used:
[1] = qHTS for Inhibitors of the Functional Ribonucleoprotein Complex (vRNP) of Lassa (LASV) Arenavirus: LASV Primary Screen - GLuc reporter signal (AID 1347082; calls by dose curve; tested in HEK293 reporter line; note: nearly all actives have a fitted effect of over 60% in size; note: potency is the fitted concentration of half-maximal effect; for activity change, negative = inhibition: % is set by controls: 0 for no effect and ±100 for the full control effect); details: LASV minigenome vRNP, Gaussia luciferase reporter; series mostly up to 57.5 µM
[2] = qHTS for Inhibitors of the Functional Ribonucleoprotein Complex (vRNP) of Lassa (LASV) Arenavirus: Viability assay - alamar blue signal for LASV Primary Screen (AID 1347083; calls by dose curve; tested in HEK293 reporter line; note: nearly all actives have a fitted effect of over 80% in size; note: potency is the fitted concentration of half-maximal effect); details: cell viability, alamar blue fluorescence (LASV minigenome counter-screen); series mostly up to 57.5 µM
[3] = qHTS for Inhibitors of the Functional Ribonucleoprotein Complex (vRNP) of Lymphocytic Choriomeningitis Arenaviruses (LCMV): Viability assay - alamar blue signal for LCMV Primary Screen (AID 1347085; calls by dose curve; tested in HEK293 reporter line; note: nearly all actives have a fitted effect of over 80% in size; note: potency is the fitted concentration of half-maximal effect); details: alamar blue viability counter-screen, LCMV vRNP screen cells; series mostly up to 57.5 µM
[4] = target: Nucleoprotein (Lymphocytic choriomeningitis virus (strain Armstrong)) (UniProt P09992); experiment: qHTS for Inhibitors of the Functional Ribonucleoprotein Complex (vRNP) of Lymphocytic Choriomeningitis Arenaviruses (LCMV): LCMV Primary Screen - GLuc reporter signal (AID 1347086); details: LCMV minigenome vRNP cell assay, Gaussia luciferase reporter; series mostly up to 57.5 µM; note: nearly all actives have a fitted effect of over 70% in size; note: potency is the fitted concentration of half-maximal effect; for activity change, negative = inhibition: % is set by controls: 0 for no effect and ±100 for the full control effect
Chain of Nucleoprotein (Lymphocytic choriomeningitis virus (strain Armstrong)) (P09992 whole entry, looked up): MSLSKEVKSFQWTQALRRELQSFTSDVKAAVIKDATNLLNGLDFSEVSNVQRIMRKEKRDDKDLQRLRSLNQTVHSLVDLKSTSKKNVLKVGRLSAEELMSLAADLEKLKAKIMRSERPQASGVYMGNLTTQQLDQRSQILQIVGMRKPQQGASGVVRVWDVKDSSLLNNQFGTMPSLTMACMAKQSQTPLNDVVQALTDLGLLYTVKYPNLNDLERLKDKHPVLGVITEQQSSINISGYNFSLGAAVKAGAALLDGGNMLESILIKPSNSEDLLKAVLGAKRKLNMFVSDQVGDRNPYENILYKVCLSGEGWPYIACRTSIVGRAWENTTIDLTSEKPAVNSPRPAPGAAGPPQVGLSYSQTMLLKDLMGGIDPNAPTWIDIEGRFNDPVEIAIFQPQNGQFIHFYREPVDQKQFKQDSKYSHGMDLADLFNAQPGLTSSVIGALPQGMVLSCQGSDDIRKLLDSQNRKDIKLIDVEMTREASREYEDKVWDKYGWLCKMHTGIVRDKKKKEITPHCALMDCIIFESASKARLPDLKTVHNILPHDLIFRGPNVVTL

[5] = Primary qHTS to identify inhibitors of SARS-CoV-2 cell entry (AID 1645846); details: SARS-CoV-2 pseudovirus cell entry assay, luminescence; activity change, negative = inhibition: at 57.1 µM (top of the series) unless noted; series mostly up to 57.1 µM; note: nearly all actives have a fitted effect of over 45% in size; note: potency is the fitted concentration of half-maximal effect
How it was run: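 HEK293-ACE2 (Expi293F, stable hACE2), 1500 cells/well, o/n 37C; cpd 23 nL pin, 1 h; MLV-PP w/ SARS-CoV-2-S (Wuhan-Hu-1, Δ19 C-term); 48 h 37C; Bright-Glo luminescence; normalized vs S-PP and bald PP.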

[6] = qHTS profiling of the MIPE4 collection as inhibitors of Plasmodium falciparum (DD2) proliferation (AID 743345; call rule not given here); details: P. falciparum Dd2 in erythrocytes, SYBR Green DNA, 72 h; at 28.5 µM (top of the series) unless noted
How it was run: (§1)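 Erythrocytes infected with P. falciparum (0.3% parasitemia, 2.5% hematocrit) incubated with compounds 72 h at 37 C, 5% CO2. Lysis with saponin/Triton buffer containing SYBR Green I, overnight at room temperature in the dark; DNA fluorescence (485/535 nm) normalised to 0.29 uM artemisinin and DMSO.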

[7] = target: Alpha-galactosidase (Coffea arabica) (UniProt Q42656); experiment: Counterscreen for Glucocerebrosidase Inhibitors: qHTS Assay for Coffee Bean alpha-Galactosidase at pH 4.5 (AID 957; active = well fitted curve in the direction sought with a large enough effect; an effect the other way counts as inactive or inconclusive;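 note: plate controls were enzyme alone for no effect and no enzyme for full effect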); details: purified coffee bean alpha-galactosidase, fluorogenic substrate; series mostly up to 76.9 µM
Chain of Alpha-galactosidase (Coffea arabica) (Q42656 whole entry, looked up): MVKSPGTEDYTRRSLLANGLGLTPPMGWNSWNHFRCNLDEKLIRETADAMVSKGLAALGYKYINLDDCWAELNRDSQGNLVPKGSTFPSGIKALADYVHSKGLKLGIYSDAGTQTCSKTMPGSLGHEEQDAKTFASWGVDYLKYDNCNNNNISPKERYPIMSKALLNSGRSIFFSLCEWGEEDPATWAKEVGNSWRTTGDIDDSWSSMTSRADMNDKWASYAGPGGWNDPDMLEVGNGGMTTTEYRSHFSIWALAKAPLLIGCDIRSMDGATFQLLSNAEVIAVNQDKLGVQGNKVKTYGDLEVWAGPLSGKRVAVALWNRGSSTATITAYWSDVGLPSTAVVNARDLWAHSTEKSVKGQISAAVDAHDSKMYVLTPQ
How it was run: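 Coffee bean alpha-galactosidase 2 nM, substrate 4-MU-alpha-Gal 80 uM, pH 4.5 citrate/Tween-20, 20 min RT. Cpd titration 0.7 nM–77 uM. Stop pH 10, fluorescence 365/440 nm; Hill-equation AC50.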

[8] = target: Alpha-galactosidase (Coffea arabica) (UniProt Q42656); experiment: Counterscreen for Glucocerebrosidase Inhibitors: qHTS Assay for Coffee Bean alpha-Galactosidase at pH 5.9 (AID 998; active = well fitted curve in the direction sought with a large enough effect; an effect the other way counts as inactive or inconclusive;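 note: plate controls were uninhibited enzyme for no effect and no-enzyme basal signal for full effect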); details: coffee bean alpha-galactosidase enzyme assay; series mostly up to 76.9 µM
How it was run: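 Compounds were titrated from 0.7 nM to 77 uM against green coffee bean alpha-galactosidase (2 nM) using 80 uM fluorogenic 4-methylumbelliferyl substrate. After 20 min at room temperature, reactions were stopped at pH 10 and read by fluorescence.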

[9] = Inducers of the Endoplasmic Reticulum Stress Response (ERSR) in human glioma: Validation (AID 504836; active = well fitted curve in the direction sought with a large enough effect; an effect the other way counts as inactive or inconclusive; note: 0% is about no effect); details: human glioma cells, ER stress response reporter; series mostly up to 38.3 µM
How it was run: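 ERSR induction read as luciferase luminescence (Bright-Glo, 10 min at room temperature) in stably transfected human U87-MG glioma cells exposed to compounds for 16 h, using GRP78 as sensor.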

[10] = Cytotoxicity counterscreen for inhibitors of SARS-CoV-2 cell entry (AID 1645845); details: cell viability (SARS-CoV-2 entry assay cells); series mostly up to 57.1 µM; note: nearly all actives have a fitted effect of over 50% in size
How it was run: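 48 h compound treatment (after 1 h preincubation), HEK293-ACE2 cells, 37 C/5% CO2; ATP luminescence endpoint; normalized to cell wells and media blanks.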

[11] = VSVG counterscreen qHTS to identify inhibitors of SARS-CoV-2 cell entry (AID 1645847); details: VSV-G pseudotyped particle entry, luciferase; series mostly up to 57.2 µM; note: potency is the fitted concentration of half-maximal effect; nearly all actives have a fitted effect of over 65% in size
How it was run: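 Expi293F/hACE2 cells, overnight plating; cpd 1 h, 37C/5% CO2; + VSV-G PP (MLV pseudotyping), 48 h; supernatant removed, Bright-Glo luciferase read. Norm: VSV-G PP and bald PP wells.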

[12] = Validation screen for inhibitors of Lassa infection (AID 463096); details: Lassa virus infection, cell-based; series mostly up to 46.1 µM; note: % is set by controls: 0 for no effect and ±100 for the full control effect
[13] = qHTS profiling of the MIPE4 collection as inhibitors of Plasmodium falciparum (DD2) proliferation (Rep 2) (AID 743346; call rule not given here); details: P. falciparum Dd2 in erythrocytes, SYBR Green DNA, 72 h; at 28.5 µM (top of the series) unless noted
How it was run: as §1

[14] = qHTS profiling of the MIPE4 collection as inhibitors of Plasmodium falciparum (3D7) proliferation (AID 743344; call rule not given here;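 note: scaled between DMSO vehicle wells and 0.29 µM artemisinin as full inhibition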); details: P. falciparum 3D7 in erythrocytes, SYBR Green DNA fluorescence, 72 h; at 28.5 µM (top of the series) unless noted
How it was run: as §1

[15] = qHTS profiling of the MIPE4 collection as inhibitors of Plasmodium falciparum (HB3) proliferation (AID 743347; call rule not given here;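 note: plate controls were DMSO vehicle wells for no effect and artemisinin wells for full effect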); details: P. falciparum HB3 in erythrocytes, SYBR Green DNA, 72 h; at 28.5 µM (top of the series) unless noted
How it was run: as §1

With O=[N+]([O-])c1ccc(Nc2ccccc2-c2ccccc2)c2nonc12 the Potency [1] was “inactive”, the Potency [2] was “inactive” and the Potency [3] was “inactive”. For the same compound, the Potency [4] was “inactive” and the Potency [5] was 7940 nM (active).
With COC[C@H](NC(=O)c1cnc(C)s1)C(=O)N[C@@H](COC)C(=O)N[C@@H](Cc1ccccc1)C(=O)[C@@]1(C)CO1 the Potency [1] was 273 nM (active), the Potency [2] was 685 nM (active) and the Potency [3] was 685 nM (active). The Potency [4] was 769 nM (active) and the activity change, negative = inhibition [5] was -97.7%.
For CC[C@H](CC#N)OC(=O)N[C@@H](C)c1cccc(NC(=O)Nc2ccc(-c3cnco3)c(OC)c2)c1, the parasite growth remaining, % of DMSO control (lower = more inhibition) [6] was 66.9%, the Potency [1] was 1530 nM (active) and the Potency [2] was 769 nM (active). The Potency [3] was 968 nM (active), the Potency [4] was 769 nM (active) and the activity change, negative = inhibition [5] was -97.5%.
For CC(C)N(CCC(=O)c1ccc2ccccc2c1)Cc1ccccc1, the outcome [7] was “inactive”, the outcome [8] was “inactive” and the outcome [9] was “inactive”. For the same compound, the Potency [1] was “inactive”, the Potency [2] was “inactive” and the Potency [3] was “inactive”. The Potency [4] was “inactive” and the Potency [10] was “inactive”.
With CCOc1ccccc1N=Nc1c(C)[nH]n(-c2nc(-c3ccccc3)cs2)c1=O the Potency [1] was “inactive”, the Potency [2] was “inactive” and the Potency [3] was “inactive”. The Potency [4] was “inactive” and the Potency [5] was “inactive”.
For CNC(=O)Nc1ccc(-c2nc(N3CC4CCC(C3)O4)c3cnn(C4CCC5(CC4)OCCO5)c3n2)cc1, the Potency [1] was 15.3 nM (active), the Potency [2] was 4.9 nM (active) and the Potency [3] was 15.3 nM (active). The Potency [4] was 27.3 nM (active) and the activity change, negative = inhibition [5] was -83.7%.
For C[C@H]1[C@@H](OC(=O)CCC(=O)O)O[C@@H]2O[C@@]3(C)CC[C@@H]4[C@H](C)CC[C@@H]1[C@@]24OO3, the Potency [1] was 9680 nM (active), the Potency [2] was 5440 nM (active) and the Potency [3] was 5440 nM (active). For the same compound, the Potency [4] was 3060 nM (active) and the Potency [5] was 3160 nM (active).
In the case of Cc1ccc(C(=O)N(CCCN)[C@@H](c2oc3cc(Cl)ccc3c(=O)c2Cc2ccccc2)C(C)C)cc1, the Potency [1] is reported as “inactive”, the Potency [2] is reported as “inactive” and the Potency [3] is reported as “inactive”. The Potency [4] was “inactive” and the activity change, negative = inhibition [5] was -98.4%.
With CCn1nnc2c(N3CCOCC3)nc(-c3ccc(NC(=O)Nc4ccc(C(=O)N5CCN(C)CC5)cc4)cc3)nc21 the Potency [1] was 54.4 nM (active), the Potency [2] was 24.3 nM (active) and the Potency [3] was 30.6 nM (active). For the same compound, the Potency [4] was 38.5 nM (active) and the activity change, negative = inhibition [5] was -84.5%.
For Cc1nc(N)ncc1-c1nc(N2CCOCC2)c2sc(C(C)(C)O)cc2n1, the Potency [1] was 1530 nM (active), the Potency [2] was 863 nM (active) and the Potency [3] was 1090 nM (active). The Potency [4] was 1720 nM (active) and the Potency [5] was 7940 nM (active).
In the case of CC(C)C[C@H](NC(=O)[C@@H](NC(=O)c1cccc(-c2ccccc2)n1)[C@@H](C)O)B(O)O, the Potency [1] is reported as 685 nM (active), the Potency [2] is reported as 544 nM (active) and the Potency [3] is reported as 1090 nM (active). For the same compound, the Potency [4] was 1090 nM (active) and the activity change, negative = inhibition [5] was -97.4% [at 27.1 µM].
In the case of Cc1ccccc1C(=O)c1ccc(Nc2ccc(Br)cc2N)cc1Cl, the Potency [1] is reported as “inactive”, the Potency [2] is reported as “inactive” and the Potency [3] is reported as “inactive”. For the same compound, the Potency [4] was “inactive” and the Potency [11] was 24100 nM (active).
For N#C/C(=C\c1ccc(O)c(O)c1)C(=O)NCc1ccccc1, the outcome [7] was “inactive”, the outcome [8] was “inactive” and the Potency [12] was “inactive”. The outcome [9] was “inactive”, the Potency [1] was “inactive” and the Potency [2] was “inactive”. The Potency [3] was “inactive”, the Potency [4] was “inactive” and the Potency [10] was “inactive”.
With COc1ccc(CCC(=O)Nc2nc3ccc(Cl)cc3s2)cc1OC the parasite growth remaining, % of DMSO control (lower = more inhibition) [6] was 66.5%, the parasite growth, % of control (lower = inhibition) [13] was 46.1% and the Potency [1] was “inactive”. For the same compound, the Potency [2] was “inactive”, the Potency [3] was “inactive” and the Potency [4] was “inactive”. The Potency [10] was “inactive” and the Potency [5] was “inactive”.
CCCNC(=O)Nc1ccc(Oc2ncnc3cc(OC)c(OC)cc23)cc1Cl gave a parasite growth, % of DMSO control [14] of 38.8%, a parasite growth remaining, % of DMSO control (lower = more inhibition) [6] of 61.5% and a parasite growth, % of control (lower = inhibition) [13] of 30.3%. The growth, % of control [15] was 34.8%, the Potency [1] was “inactive” and the Potency [2] was “inactive”. The Potency [3] was “inactive”, the Potency [4] was “inactive” and the Potency [10] was “inactive”. The activity change, negative = inhibition [5] was -16.7%.
For Cc1nc(C(=O)NCC(=O)O)c(O)c2ccc(Oc3ccccc3)cc12, the Potency [1] was “inactive”, the Potency [2] was “inactive” and the Potency [3] was “inactive”. The Potency [4] was “inactive” and the activity change, negative = inhibition [5] was -9.8%.
For Cc1c(CN2CCN(S(C)(=O)=O)CC2)sc2c(N3CCOCC3)nc(-c3cnc(N)nc3)nc12, the Potency [1] was 86.3 nM (active), the Potency [2] was 43.2 nM (active) and the Potency [3] was 122 nM (active). The Potency [4] was 96.8 nM (active) and the Potency [11] was 1210 nM (active).
For CNC(=O)c1nn(C)c2c1C(C)(C)Cc1cnc(Nc3ccc(N4CCN(C)CC4)cc3)nc1-2, the Potency [1] was 3430 nM (active), the Potency [2] was 1090 nM (active) and the Potency [3] was 3850 nM (active). The Potency [4] was 3060 nM (active) and the Potency [11] was 4820 nM (active).
For O=C1c2ccccc2-[n+]2ccc3c([nH]c4ccccc43)c21, the Potency [1] was 4850 nM (active), the Potency [2] was 4320 nM (active) and the Potency [3] was 6110 nM (active). The Potency [4] was 3060 nM (active) and the Potency [5] was 1260 nM (active).
For O=C(Nc1cccc(Nc2ncc(Br)c(NCCc3cnc[nH]3)n2)c1)N1CCCC1, the Potency [1] was “inactive”, the Potency [2] was 21700 nM (active) and the Potency [3] was 27300 nM (active). For the same compound, the Potency [4] was “inactive” and the activity change, negative = inhibition [5] was -97.2%.
For CN1CCN(Cc2ccc(NC(=O)Nc3ccc(Oc4cc(NC(=O)C5CC5)ncn4)cc3)cc2C(F)(F)F)CC1, the Potency [1] was 2430 nM (active), the Potency [2] was 1530 nM (active) and the Potency [3] was 968 nM (active). For the same compound, the Potency [4] was 1720 nM (active) and the Potency [5] was 1000 nM (active).
For CC[C@H](C=C[C@@H](C)[C@H]1CC[C@H]2[C@@H]3CC=C4C[C@@H](O)CC[C@]4(C)[C@@H]3CC[C@]12C)C(C)C, the parasite growth, % of DMSO control [14] was 84.3% [at 9.64 µM], the parasite growth, % of control (lower = inhibition) [13] was 117% [at 9.64 µM] and the growth, % of control [15] was 89% [at 9.64 µM]. For the same compound, the Potency [1] was “inactive”, the Potency [2] was “inactive” and the Potency [3] was “inactive”. The Potency [4] was “inactive”, the Potency [10] was “inactive” and the Potency [5] was “inactive”.
With CC(C)(O)CCc1ccc(OCc2cc(-c3cccc(OC(F)F)c3)c3ncccc3c2)cc1 the Potency [1] was “inactive”, the Potency [2] was “inactive” and the Potency [3] was “inactive”. For the same compound, the Potency [4] was “inactive” and the activity change, negative = inhibition [5] was -16.6%.
